Assay results taken from PubChem BioAssay (NCI).
About 83,000 compounds went through this panel and 20% of them were active in at least one assay; those are over-represented in the sample as a whole.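 In brief: 96-well plates, 48 h treatment, single concentration, percent growth endpoint.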 Unmarked numbers belong to inactive results. Calls of active or inactive are those of the source.

tested on: CCRF-CEM leukemia; assay: NCI-60 one-dose screen, 48 h (100 = growth as untreated, 0 = no growth, -100 = all killed); details: 10 µM unless noted
Description: Growth inhibition of the CCRF-CEM human tumor cell line is measured as a screen for anti-cancer activity. Cells are grown in 96 well plates and exposed to the test compound for 48 hours. Compounds are tested at a single concentration, which is 10^-5 M for most compounds. The reported endpoint is percent growth (GI% or GIPRCNT), where numbers from 0 - 100% represent growth inhibition, and numbers from -100% - 0 represent cell death. For example, a value of 40 represents 60% growth inhibition. A value of 0 means no net growth occurred over the course of the experiment. A value of -40 indicates 40% of cells at the beginning of the experiment died by the end of the experiment. A value of -100 means all cells are dead at the end of the experiment.
NCI-60 Human Tumor Cell Lines Screen was performed using the standard one-dose NCI protocol, which is described in more detail at https://dtp.cancer.gov/discovery_development/nci-60/default.htm.
Compounds with GIPRCNT values below 10 were considered active. Activity score was based on GIPRCNT using the following formula: […]
Score is 0 for GIPRCNT values of 100 or above, 50 for GIPRCNT values of 0, and 100 for GIPRCNT values of -100.

Structure (SMILES)	growth
O=S(=O)(O)c1cccc2cccnc12	103%
C/C(O)=C(/C=N/C(=S)Nc1ccccc1)C(=O)Nc1ccccc1C	90.9%
c1cc(CNCCNCc2ccncc2)ccn1	89.5%
OCc1cccnc1	92.1%
Cn1c2ccccc2c2nnc(NCCCCO)nc21	107%
NC(=O)c1cc2c3ccccc3ccn2c1-c1ccccc1	2.84% (active)
CC(=O)OCC1CCC(COC(C)=O)CC1 (stereo not given)	115%
O=S(=O)(OCCOS(=O)(=O)c1ccccc1)c1ccccc1	92.9%
O=C(Nc1ccc([N+](=O)[O-])cc1)C(=O)Nc1ccc([N+](=O)[O-])cc1	101%
NNC(=O)CCCCl	112%
CC1(C)C2CCC1(C)C1(C2)OCCS1 (stereo not given)	110%
CC(=O)C1C(=O)C(=O)N(c2cccc([N+](=O)[O-])c2)C1=O (stereo not given)	106%
CSCC[C@@H]1C(=O)N(C)[C@H](C(C)(C)C)N1C(=O)c1ccccc1	111%
Nc1ccc2c(c1)Cc1cc(N)c(N)cc1-2	105%
Cc1cccc(C)c1NC(=S)/N=C\c1c(O)[nH]c(=O)[nH]c1=O	98.9%
CCCCOC(=O)c1ccccc1O	-71.6% (active)
Cn1c(=O)c2[nH]c(CC(=O)O)nc2n(C)c1=O	106%
Cn1c(=O)c2[nH]c(CCCCC(=O)O)nc2n(C)c1=O	75.6%
O=C(O)c1ccc(OCc2ccccc2)cc1	104%
COc1cccc(C(=O)NNC(=O)c2cccc3ccccc23)c1	104%

Structure (SMILES)	growth
O=[N+]([O-])c1ccc2[nH]c(=S)n(/C=C(/c3ccc(Cl)cc3Cl)S(=O)(=O)Cc3ccc(Cl)cc3Cl)c2c1	103%
O=C1NC(=O)C(c2ccccc2)O1 (stereo not given)	101%
CCOP(=O)(NC(c1ccccc1)c1ccccc1)OCC	103%
CN(C)c1ccc(O)c2c1CC1CC3C(N(C)C)C(=O)C(C(N)=O)=C(O)C3(O)C(=O)C1=C2O (stereo not given)	44.9%
Nc1cc(N)ncn1	99.2%
Nc1ccn(C2OC(CO)C(O)C2F)c(=O)n1 (stereo not given)	19.1%
CC(C)N(CCCC#N)C(C)C	86.9%
CN=S(=O)(OCCCCCOS(=O)(=NC)c1ccc(C)cc1)c1ccc(C)cc1 (stereo not given)	39.6%
OC1Cc2ccccc2C1	98.1%
Nc1ccc(F)cc1F	102%
COc1ccc(C(=O)/C(=N/Nc2ccccc2)c2ccc(OC)cc2)cc1	94.1%
COC(=O)c1cccc([N+](=O)[O-])c1	104%
S=c1nc2[nH]c3ccccc3c2n[nH]1	91.3%
COc1ccc(/C=N/NC(=O)COCC(=O)N/N=C/c2ccc(OC)cc2)cc1	86.8%
Cc1ccc(C)c(CCO)c1	119%
CC(=O)NC(O)C(Cl)Cl (stereo not given)	99.4%
CC(C)N1CC(=O)N2CSCC2C1=O (stereo not given)	107%
CN(C)c1ccc(/C=C/C(=O)c2ccc(NC(N)=O)cc2)cc1	92.8%
CCCCN(C(=O)CC)c1ccccc1	-8.28% (active)
O=C(NC(=S)N1CC=CCC1)c1ccccc1	121%
